# Measured values from the supplement of paper PMC3334620.
# Over roughly 33,000 sequences, “E-score (-0.5 to 0.5)” has its median near -0.011; the highest 2% begin near 0.28. This is one part of a sample in which the highest values are shown more often than they occur.
# Biological target: T1, Gcr1 (UniProt P07261)
# T1 sequence: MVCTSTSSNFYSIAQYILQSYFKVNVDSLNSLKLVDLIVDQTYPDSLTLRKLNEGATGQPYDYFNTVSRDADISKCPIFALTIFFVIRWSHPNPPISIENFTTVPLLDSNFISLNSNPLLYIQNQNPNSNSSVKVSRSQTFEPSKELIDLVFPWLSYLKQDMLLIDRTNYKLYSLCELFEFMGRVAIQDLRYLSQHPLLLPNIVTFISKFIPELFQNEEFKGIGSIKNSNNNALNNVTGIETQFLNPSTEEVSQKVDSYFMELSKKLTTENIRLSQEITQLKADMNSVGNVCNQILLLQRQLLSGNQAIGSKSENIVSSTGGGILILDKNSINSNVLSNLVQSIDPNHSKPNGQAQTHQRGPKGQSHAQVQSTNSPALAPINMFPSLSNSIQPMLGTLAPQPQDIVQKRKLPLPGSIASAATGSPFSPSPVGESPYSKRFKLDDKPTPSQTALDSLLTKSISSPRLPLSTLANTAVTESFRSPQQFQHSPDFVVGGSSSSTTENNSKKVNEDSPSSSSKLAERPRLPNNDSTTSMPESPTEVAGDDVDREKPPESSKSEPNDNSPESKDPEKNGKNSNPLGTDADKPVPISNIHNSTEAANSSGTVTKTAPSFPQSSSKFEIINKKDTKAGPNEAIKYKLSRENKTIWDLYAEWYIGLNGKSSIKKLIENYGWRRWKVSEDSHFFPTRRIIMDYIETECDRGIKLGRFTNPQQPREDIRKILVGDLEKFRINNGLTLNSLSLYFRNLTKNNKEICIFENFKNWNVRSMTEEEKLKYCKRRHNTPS
# Assay: PBM E-score (8-mer binding enrichment) (E-score (-0.5 to 0.5)); higher = stronger / more preferred TF binding
# Conditions: protein concentration: 100 nM; construct: GST-full length
# Outline: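 Full-length yeast transcription factors or their DNA-binding domains, GST-tagged and expressed with PURExpress, were applied at about 100-200 nM to universal all-10-mer Agilent arrays. These arrays had been made double-stranded by primer extension on fresh or once-stripped slides. Detection used fluorescent anti-GST, normalisation used masliner, and E-scores for ungapped eight-base words pooled with reverse complements came from the Universal PBM Analysis Suite.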
row,Sequence,PBM E-score
1,CGAATGTA,-0.0414
2,CGACTCGA,-0.0795
3,CAGACGCC,0.329
4,AAGCGTCG,0.0188
5,AATGGAAG,0.27
6,AAAAGCCC,-0.194
7,CCGGCGCC,0.317
8,ACATTCCT,0.0561
9,AGATTCCT,0.399
10,CAAGTTCG,-0.0211
11,CAGCACCC,0.277
12,CAGGATGC,0.446
13,ACACGCAG,0.323
14,GCCCGCCC,0.0747
15,GCGGGGCC,0.131
16,AACTACTG,-0.0124
17,ACTGTAGA,-0.079
18,ACGCGTCT,0.155
19,ACCCACTC,0.0683
20,GGATCCCC,0.362
21,CAAGTCAA,-0.0468
22,GATTTCAC,-0.0263

row,Sequence,PBM E-score
1,AACATCGC,-0.031
2,CCGGATCC,0.279
3,CATTTTAA,0.252
4,AAGGTATC,0.158
5,GGGATCCC,0.419
6,CACTGATC,-0.142
7,CCGGCGTA,-0.139
8,GATTAAGC,0.0627
9,GGTTCCAA,0.391
10,TGGATCAA,-0.0326
11,CTGTATCC,0.207
12,GTCGCAAC,0.0865
13,CTTGGTTC,0.149
14,AAATCTTA,0.111
15,ACCAGAAA,0.0905
16,CGCGTCCA,0.245
17,CGAAGCCG,0.285
18,AGGAGCCA,0.214
19,AGGCCCCG,0.0239
20,CATCCAAA,0.298
21,GCCCGGCA,-0.0489
22,AGGTGCCG,0.22

row,Sequence,PBM E-score
1,AACGCCGC,0.123
2,GTAGGAAC,0.0386
3,ACAGGAAC,0.144
4,CGGGACCA,0.00102
5,AAGTGAAC,-0.0708
6,CCACCCTC,-0.00165
7,ACCCCGTA,-0.0035
8,ATGGCTTC,0.3
9,AAGAGGAG,-0.0404
10,CGCCTGAA,0.143
11,GGTCTGGA,0.0233
12,CGGGATCA,0.245
13,AACGTCTA,0.00101
14,GAGATCCC,0.0362
15,CCGCAGCG,0.0315
16,CTTTTTGA,0.115
17,AGTTCCAC,0.0854
18,AGCATCTC,0.121
19,AGGCGAGC,-0.0288
20,CTGGCAGC,0.386
21,GAGAAGCA,0.111
22,GGTAGATA,0.00026

row,Sequence,PBM E-score
1,ATGGGCCA,-0.112
2,TGACTCCA,0.0388
3,AGGCGCGC,0.16
4,CCCCACAC,0.108
5,GAGTCCCA,0.313
6,GGTGGAAC,0.0244
7,GATCCCCC,0.176
8,AGTGCTTC,-0.0411
9,GAGGAAGC,0.391
10,CGTCCAAA,0.33
11,AATGGGAT,0.28
12,ACCTATCC,0.0168
13,ACCGAGTC,-0.306
14,GAGAGGAA,0.128
15,CAGCAGCA,0.00017
16,AAGCAACC,0.0616
17,CCACCGCC,-0.0958
18,GAGCTGCC,0.187
19,AACCTAAA,0.294
20,AACCAACA,0.0425
21,GTACTGGA,0.235
22,TCTTCTAA,0.329

row,Sequence,PBM E-score
1,CTAGCATC,0.315
2,AGTGGAGG,0.082
3,ATGAATCC,0.0178
4,ATGTGAAA,-0.0826
5,ACGGAGCT,-0.175
6,CAAGCTAA,-0.177
7,ACTGGGAT,0.0877
8,AGTGGTGA,0.0333
9,ACTCTAGG,-0.0525
10,CCACTTGA,0.138
11,TAGCACCA,0.323
12,AACGTCCC,-0.159
13,TACAGGTA,0.0633
14,AGGGAGCA,-0.171
15,AGGGATCC,0.286
16,AACAGACC,-0.179
17,GCTACTCC,0.0342
18,TCTTCCAA,-0.0111
19,ATCCTAAA,0.211
20,AGTGGAAG,0.442
21,ATAGTAAG,-0.0276
